The source of these data is PubChem BioAssay (Tox21).

Test [1] addresses Progesterone receptor (Homo sapiens) (UniProt P06401). Nature of the test: qHTS assay to identify small molecule agonists of the progesterone receptor (PR) signaling pathway (AID 1346784; calls by dose curve; further: nearly all actives have a fitted effect of over 30% in size; further: potency means the concentration at half of the fitted maximal effect). In a few lines:
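Cells (PR-UAS-bla HEK 293T, GripTite) were plated in assay medium containing 2% charcoal-stripped FBS and incubated 6 hr. Test compounds in DMSO were added for 16 hr at 37C. FRET substrate was then loaded for 2 hr at room temperature before fluorescence reading.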

Test [2] is described as follows: qHTS assay to identify small molecule antagonists of the progesterone receptor (PR) signaling pathway - cell viability counter screen (AID 1346798). Further: series mostly up to about 92 µM; nearly all actives have a fitted effect of over 50% in size. In short, it runs like this: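 Counter screen for cytotoxicity: viability of PR-UAS-bla HEK293T cells was measured with CellTiter-Glo luminescence following 16 hr compound exposure in the presence of R5020.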
Test [3] is described as follows: qHTS assay to identify small molecule agonists of the progesterone receptor (PR) signaling pathway - cell viability counter screen (AID 1346799; calls by dose curve; further: nearly all actives have a fitted effect of over 45% in size). In a few lines:
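Cells (PR-UAS-bla HEK293T) are plated at 3,000/well in 2% charcoal-stripped FBS medium, rested 6 hr, dosed and incubated 16 hr at 37C. CellTiter-Glo is then added and luminescence measured after 30 min at room temperature.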

Test [4] is described as follows: qHTS assay to identify small molecule antagonists of the TGF-beta/Smad signaling pathway - cell viability counter screen (AID 1346824). Further: nearly all actives have a fitted effect of over 50% in size. In short, it runs like this: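 Cytotoxicity counter-screen run in the same wells as the beta-lactamase Smad reporter read: CellTiter-Glo luminescence after 30 min at room temperature. HEK 293T SBE-bla cells had 5 hr compound exposure at 37 C with TGF-beta1 (0.25 ng/mL stock).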

The nature of test [5]: qHTS assay to identify small molecule agonists of the TGF-beta/Smad signaling pathway (AID 1346859; active means well fitted activation curve with a large enough effect in the signal ratio in the repeat runs, not every such curve was filed as active; the % refers to the signal ratio; further: series mostly up to about 77 µM). In short, it runs like this: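 Reporter line: HEK 293T with stably integrated SBE-controlled beta-lactamase. Compound exposure lasts 5 hr at 37 C and 5% CO2; substrate loading follows for 2 hr at room temperature, with emission read at 460 and 530 nm.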
Test [6] in a line: Human pregnane X receptor (PXR) small molecule agonists, qHTS cell viability counter screen (AID 1346977). Further: nearly all actives have a fitted effect of over 50% in size. In short, it runs like this:
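Cytotoxicity counter screen run in the same wells as the PXR luciferase assay, using PXR-Luc HepG2 cells in charcoal-stripped serum medium. Viability: CellTiter-Fluor fluorescence after 24hr compound treatment.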

Test [7] in a line: Caspase-3/7 induction in HepG2 cells by small molecules, qHTS assay (AID 1346978). Further: nearly all actives have a fitted effect of over 15% in size. In short, it runs like this:
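Caspase-3/7 induction was measured by Caspase-Glo 3/7 luminescence (30 min, room temperature) after a 17 hr compound exposure of wild-type HepG2 cells seeded at 2,000 per well and pre-incubated 5 hr.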

A short description of test [8]: Caspase-3/7 induction in CHO-K1 cells by small molecules, qHTS cell viability counter screen (AID 1346979). Further: nearly all actives have a fitted effect of over 35% in size. Further: potency means the concentration at half of the fitted maximal effect. In a few lines:
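Cytotoxicity counter screen run in parallel with the caspase-3/7 assay: CHO-K1 cells, 16hr compound treatment at 37C, then CellTiter-Fluor for 1hr before fluorescence reading.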

Test [9] in a line: Caspase-3/7 induction in CHO-K1 cells by small molecules, qHTS assay (AID 1346980). Further: nearly all actives have a fitted effect of over 15% in size. In short, it runs like this:
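Luminescent Caspase-Glo 3/7 read (30min, room temperature) quantified apoptosis induction. Cells were wild-type CHO-K1, treated with compound for 17hr at 37 C and 5% CO2.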

A short description of test [10]: Caspase-3/7 induction in HepG2 cells by small molecules, qHTS cell viability counter screen (AID 1346981). Further: series mostly up to about 92 µM; nearly all actives have a fitted effect of over 30% in size. In a few lines: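 Fluorescence read-out of live-cell protease activity (CellTiter-Fluor) after 1 hr with reagent. This was measured in the same wells as the caspase-3/7 luminescence, on HepG2 cells exposed to DMSO-dissolved compounds for 16 hr at 37 C.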
Test [11] has as its target Nuclear receptor subfamily 1 group I member 2 (Homo sapiens) (UniProt O75469). Nature of the test: Human pregnane X receptor (PXR) small molecule agonists, qHTS assay (AID 1346982). Further: nearly all actives have a fitted effect of over 35% in size. Further: potency means the concentration at half of the fitted maximal effect. In a few lines: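 HepG2 PXR-Luc reporter line, 5% charcoal-stripped FBS; 5 hr pre-incubation, compound (DMSO) 24 hr at 37 C/5% CO2; ONE-Glo 30 min RT; luminescence read-out.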
The target in test [12] is Acetylcholinesterase (Homo sapiens) (UniProt P22303). Nature of the test: Acetylcholinesterase (AChE) small molecule antagonists: colormetric cell-based qHTS assay (AID 1347395; calls by dose curve; further: nearly all actives have a fitted effect of over 30% in size). In a few lines:
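Cells (SH-SY5Y, 2,000 per well) are seeded and left overnight at 37 C. Compound is added for 30 min, then DTNB and acetylthiocholine for a further 90 min at 37 C before absorbance-based thiocholine detection.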

Test [13] in a line: qHTS assay to identify small molecule agonists of the estrogen receptor alpha (ER-alpha) signaling pathway in the presence of an antagonist - cell viability counter screen (AID 1259386). Further: series mostly up to about 92 µM; nearly all actives have a fitted effect of over 30% in size. In a few lines: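 Read-out: CellTiter-Fluor fluorescence after 1hr reagent incubation, measured in the same wells as the luciferase readout. VM7Luc4E2 cells were exposed to 15 compound concentrations with 10.0nM ICI-182,780 for 22hr at 37C.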

Test [14] in a line: qHTS assay to identify small molecule agonists of the TGF-beta/Smad signaling pathway - cell viability counter screen (AID 1346829). Further: top concentration of the series differs between compounds; nearly all actives have a fitted effect of over 45% in size. In short, it runs like this: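 After overnight seating at 37 C and 5% CO2, reporter cells got compounds for 5 hr and FRET substrate for 2 hr; cell viability then came from CellTiter-Glo luminescence.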
The target in test [15] is Thyrotropin-releasing hormone receptor (Homo sapiens) (UniProt P34981). The experiment in a line: qHTS assay to identify small molecule agonists of the thyrotropin-releasing hormone receptor (TRHR) signaling pathway (AID 1346891; calls by dose curve;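 further: HEK293 cells expressing TRHR with calcium dye readout; series mostly up to about 58 µM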). In a few lines: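 Cells: TRHR-Hek293, seeded and incubated 18 h. Dye loading: 2 h at 37 °C. Compound added from DMSO stock by pin tool. Read-out: kinetic calcium fluorescence over 3 min.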

For test [16], the target named is Progesterone receptor (Homo sapiens) (UniProt P06401). Nature of the test: qHTS assay to identify small molecule antagonists of the progesterone receptor (PR) signaling pathway (AID 1346795; active means well fitted inhibition curve with a large enough effect in the signal ratio in the repeat runs, not every such curve was filed as active; the % refers to the signal ratio; further: potency means the concentration at half of the fitted maximal effect). In short, it runs like this: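 Antagonist mode: compounds tested against 1 nM (final) promegestone stimulation in HEK293T cells expressing PR-UAS-bla reporter, 16 hr at 37C, 5% CO2; beta-lactamase activity detected via B/G FRET substrate after 2 hr at room temperature.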

The target in test [17] is Thyrotropin-releasing hormone receptor (Homo sapiens) (UniProt P34981). The experiment in a line: qHTS assay to identify small molecule antagonists of the thyrotropin-releasing hormone receptor (TRHR) signaling pathway (AID 1346877; active means well fitted inhibition curve with a large enough effect in the repeat runs, not every such curve was filed as active; further: series mostly up to about 51 µM). In a few lines: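 HEK293/TRHR cells, 18 h, 37 °C; Ca2+ dye 2 h; cpd 5 min RT; TRH 1 nM final; fluorescence read 3 min, 1 s intervals; 15 concs, triplicate.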

A number with no mark means an inactive call. Inconclusive results are not listed. Activity calls are given as the source filed them. Unless noted, the call rests on the fitted dose curve; in most records, active means well fitted curve in the direction sought with a large enough effect in the repeat runs; inconclusive means weak or mixed curves; inactive means no such curve, though single readings can be large; an effect the other way counts as inactive or inconclusive.

Chain of Progesterone receptor (Homo sapiens) (P06401 whole entry, looked up): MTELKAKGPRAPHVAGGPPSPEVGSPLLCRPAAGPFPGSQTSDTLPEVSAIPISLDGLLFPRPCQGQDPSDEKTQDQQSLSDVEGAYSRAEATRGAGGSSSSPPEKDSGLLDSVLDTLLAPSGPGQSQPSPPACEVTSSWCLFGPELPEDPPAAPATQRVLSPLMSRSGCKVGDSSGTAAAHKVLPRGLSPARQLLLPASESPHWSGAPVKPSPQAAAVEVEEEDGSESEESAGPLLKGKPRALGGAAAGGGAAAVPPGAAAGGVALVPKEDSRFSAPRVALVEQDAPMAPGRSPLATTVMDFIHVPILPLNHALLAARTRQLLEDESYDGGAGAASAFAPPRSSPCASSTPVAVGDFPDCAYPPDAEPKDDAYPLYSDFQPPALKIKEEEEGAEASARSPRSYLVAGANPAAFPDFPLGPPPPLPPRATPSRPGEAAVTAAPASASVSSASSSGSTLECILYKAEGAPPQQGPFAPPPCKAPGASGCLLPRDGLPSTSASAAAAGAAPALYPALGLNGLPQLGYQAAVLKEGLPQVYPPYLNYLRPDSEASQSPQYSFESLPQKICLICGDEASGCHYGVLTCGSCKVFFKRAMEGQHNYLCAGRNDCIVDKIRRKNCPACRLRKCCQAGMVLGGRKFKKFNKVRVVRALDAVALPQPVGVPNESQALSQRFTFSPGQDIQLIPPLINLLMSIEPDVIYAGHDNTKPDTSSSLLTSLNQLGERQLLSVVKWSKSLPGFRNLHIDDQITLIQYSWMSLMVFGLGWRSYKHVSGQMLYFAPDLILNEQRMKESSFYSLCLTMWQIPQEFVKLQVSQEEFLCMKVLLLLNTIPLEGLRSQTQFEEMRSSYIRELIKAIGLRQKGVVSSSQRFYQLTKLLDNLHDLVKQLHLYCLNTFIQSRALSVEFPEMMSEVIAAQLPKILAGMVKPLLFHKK
Chain of Nuclear receptor subfamily 1 group I member 2 (Homo sapiens) (O75469 whole entry, looked up): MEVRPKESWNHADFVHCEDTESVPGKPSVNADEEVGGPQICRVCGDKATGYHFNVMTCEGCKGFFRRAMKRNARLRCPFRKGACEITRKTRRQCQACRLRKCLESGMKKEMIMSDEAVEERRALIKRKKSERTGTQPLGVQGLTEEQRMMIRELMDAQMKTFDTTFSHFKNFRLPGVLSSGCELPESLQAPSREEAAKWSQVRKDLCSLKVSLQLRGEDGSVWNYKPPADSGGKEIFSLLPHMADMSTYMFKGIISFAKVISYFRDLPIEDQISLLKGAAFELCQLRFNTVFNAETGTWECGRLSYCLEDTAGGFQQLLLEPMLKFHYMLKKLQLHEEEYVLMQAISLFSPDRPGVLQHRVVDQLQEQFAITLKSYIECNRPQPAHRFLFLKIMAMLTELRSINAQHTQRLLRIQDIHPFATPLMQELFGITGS
Chain of Thyrotropin-releasing hormone receptor (Homo sapiens) (P34981 whole entry, looked up): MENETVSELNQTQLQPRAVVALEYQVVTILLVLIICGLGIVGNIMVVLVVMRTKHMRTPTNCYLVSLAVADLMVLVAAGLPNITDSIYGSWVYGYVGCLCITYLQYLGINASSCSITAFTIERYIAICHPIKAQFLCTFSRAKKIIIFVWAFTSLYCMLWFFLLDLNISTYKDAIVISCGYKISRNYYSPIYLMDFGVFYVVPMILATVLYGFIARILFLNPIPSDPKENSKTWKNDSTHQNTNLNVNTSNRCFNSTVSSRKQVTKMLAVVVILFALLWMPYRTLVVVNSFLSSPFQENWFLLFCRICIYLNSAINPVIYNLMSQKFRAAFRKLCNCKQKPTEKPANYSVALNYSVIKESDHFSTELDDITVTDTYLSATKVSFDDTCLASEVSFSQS
Chain of Acetylcholinesterase (Homo sapiens) (P22303 whole entry, looked up): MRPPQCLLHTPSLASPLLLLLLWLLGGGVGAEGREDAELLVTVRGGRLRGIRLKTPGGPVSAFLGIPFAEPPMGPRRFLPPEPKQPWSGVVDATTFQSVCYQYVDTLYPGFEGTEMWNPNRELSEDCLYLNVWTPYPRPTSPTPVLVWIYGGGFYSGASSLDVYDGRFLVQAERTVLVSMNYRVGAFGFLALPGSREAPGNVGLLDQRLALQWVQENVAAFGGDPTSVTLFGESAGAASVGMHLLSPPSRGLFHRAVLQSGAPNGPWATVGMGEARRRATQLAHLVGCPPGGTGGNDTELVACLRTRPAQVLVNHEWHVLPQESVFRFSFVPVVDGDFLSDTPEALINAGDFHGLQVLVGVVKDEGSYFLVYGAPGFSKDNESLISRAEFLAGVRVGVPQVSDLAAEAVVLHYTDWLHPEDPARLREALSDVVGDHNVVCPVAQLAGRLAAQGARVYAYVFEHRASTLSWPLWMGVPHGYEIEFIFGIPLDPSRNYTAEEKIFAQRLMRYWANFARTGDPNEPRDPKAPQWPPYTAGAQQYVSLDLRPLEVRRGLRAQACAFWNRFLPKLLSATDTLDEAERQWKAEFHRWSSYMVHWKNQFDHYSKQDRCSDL

Turning to `C=CCOC(=O)c1ccccc1N`, the Potency entry in test [1], in test [2], in [3], in [4], in test [6] and in [7] was “inactive” each time. The Potency entry in test [8], in test [9], in test [10], in test [11] and in test [12] was “inactive” each time. Moreover, the result in test [5] was inactive.
Regarding `C#CCC1=C(C)C(OC(=O)C2C(C=C(C)C)C2(C)C)CC1=O` (stereo not drawn), the Potency result in [13], in test [4], in [14], in test [15], in test [7] and in test [9] was “inactive” throughout. Moreover, the Potency result in [10] and in [12] was “inactive” each time. The compound was called inactive in test [5]. The Potency in [11] was 10.8 µM (active).
In the case of `CC(Cl)CCl` (stereo not drawn), the Potency entry in [1], in test [2], in test [3], in [4], in test [6] and in [7] was “inactive” in each case. Besides, the Potency result in [8], in test [9], in [10], in test [11] and in test [12] was “inactive” in each case. Moreover, the outcome in test [5] was inactive.
Take `C[C@@H]1CC2=CC(=O)CC[C@@H]2[C@H]2CC[C@@]3(C)[C@@H](CC[C@]3(C)O)[C@@H]21`: the Potency in [1] was 0.0017 µM (active). Further, the Potency entry in [16], in test [4], in [14], in [6], in test [7] and in [9] was “inactive” in each case. In addition, the Potency result in test [10], in test [11] and in [12] was “inactive” throughout. Besides, in [5], the outcome was inactive.
Regarding `COC(=O)c1cc(Oc2ccc(Cl)cc2Cl)ccc1[N+](=O)[O-]`, the Potency result in test [1], in [4], in test [14], in [6], in [7] and in [9] was “inactive” each time. Moreover, the Potency result in test [10] and in test [12] was “inactive” throughout. In addition, the figures for the Potency in [16] and in test [11] were 15.4 µM (active) and 54.5 µM (active), respectively. Moreover, the outcome in [5] was inactive.
Turning to `[O-][Cl+3]([O-])([O-])O`, the Potency entry in [1], in test [16], in test [2], in [3], in [4] and in test [17] was “inactive” in each case. Also, the Potency entry in test [15], in test [6], in test [7], in [9], in [10] and in test [11] was “inactive” throughout. Further, the Potency result in [12] was “inactive”.
On to `Cc1cnc2c(C(=O)O)c(Cl)ccc2c1`, for which the Potency entry in test [1], in test [16], in test [2], in test [3], in [4] and in test [15] was “inactive” each time. The Potency entry in test [6], in test [7], in test [8], in [9], in [10] and in test [11] was “inactive” each time. Further, the Potency entry in [12] was “inactive”. For the same compound, the outcome in test [5] was inactive.
For `CC(Cc1ccc(OCC(=O)O)cc1)NCC(O)c1csc(C(F)(F)F)n1` (stereo not drawn), the Potency result in test [1], in [16], in test [2], in [3], in [4] and in [14] was “inactive” each time. Besides, the Potency entry in test [17], in test [15], in [6], in [7], in test [9] and in [10] was “inactive” each time. Besides, the Potency result in test [11] and in test [12] was “inactive” each time.
On to `FC(F)C(F)(F)OCC(Cn1cncn1)c1ccc(Cl)cc1Cl` (stereo not drawn), for which the Potency entry in [1], in test [14], in test [17], in [15], in [7] and in test [9] was “inactive” each time. The Potency result in test [12] was “inactive”. Also, the Potency was 19.2 µM (active) in test [16], 48.3 µM (active) in test [8] and 27.1 µM (active) in [11]. Moreover, the outcome in test [5] was inactive.
